Screening data deposited in PubChem BioAssay by National Center for Advancing Translational Sciences (NCATS).
Pf growth 96h: Primary qHTS for delayed death inhibitors of the malarial parasite plastid, 96 hour incubation; P. falciparum luciferase reporter growth, 96 h; 6.9% of 320,000 active; Potency, µM (doses to about 28.7 µM), for inactives: at the highest dose activity change, negative = inhibition, usual class: inhibitors; further: potency means the concentration at half of the fitted maximal effect; on the % scale 0 is the no-effect control and ±100 the full control effect
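96 h incubation, 37 C, 5% CO2, of luciferase-reporter P. falciparum-infected RBCs (2% hematocrit, 0.05% parasitemia final) with test compounds; endpoint luminescence.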
Shiga inhibitor: A qHTS for Small Molecule Inhibitors of Shiga Toxin; Vero cells, Shiga toxin protein synthesis inhibition reporter; inhibition, % at 38.7 µM; 9.2% of 290,000 active; in the data active means inhibition mostly above about 28%, no sharp cut-off; inactive means mostly below about 43%; further: 0% is about no effect
AMA1-RON2 inh: qHTS for Inhibitors of AMA1-RON; Towards Development of Antimalarial Drug Lead: Primary Screen. Plasmodium falciparum AMA1 (3D7) - RON2 peptide interaction. AlphaScreen AMA1-biotinylated RON2 peptide binding. Potency, µM (doses to about 58.2 µM), inactives show at the highest dose activity change, negative = inhibition, usual class: inhibitors. 0.2% of 360,000 active. AID 720542, 2013;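 further: potency means the concentration at half of the fitted maximal effect; 0% = vehicle wells and -100% = peptide control; nearly all actives have a fitted effect of over 45% in size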
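AMA1 (3D7) with his tag at 25 nM final met compounds first, then biotinylated RON2 peptide at 25 nM; detection used donor plus acceptor beads, 10 µg/mL apiece, read by AlphaScreen after 30 min at room temperature.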
CHX counter: Cycloheximide Counterscreen for Small Molecule Inhibitors of Shiga Toxin; cell reporter, cycloheximide protein synthesis inhibition counterscreen; max response, %; 12% of 300,000 active; AID 2314, 2010; in the data active means max response mostly above about 13%, no sharp cut-off; inactive means mostly below about 14%; further: read at 38.3 µM for the half of the compounds with a filed dose; 0% is about no effect
HCV inh: qHTS Assay for Inhibitors of Hepatitis C Virus (HCV); Huh7.5.1 HCVcc-Cre infection, luciferase reporter, 44 h; 3.4% of 340,000 active; Potency, µM (titrated, usually from 41.8 µM), for inactives: top-dose activity change, negative = inhibition, hits mostly inhibitors; AID 651820, 2012; further: potency means the concentration at half of the fitted maximal effect; on the % scale 0 is the no-effect control and ±100 the full control effect
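Luciferase read-out (15 sec integration) after a 15 min room-temperature substrate step quantifies HCVcc-Cre infection. Cells, 1,000 per well, had compound added 4 h post-plating, then virus at ~0.5 moi, and were cultured 44 h.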
Pf growth 48h: Primary qHTS for delayed death inhibitors of the malarial parasite plastid, 48 hour incubation; P. falciparum luciferase growth in erythrocytes, 48 h; Potency, µM (top dose mostly 28.7 µM), inactives show top-dose activity change, negative = inhibition, actives largely listed as inhibitors; 5.9% of 310,000 active; AID 504832, 2011; further: potency means the concentration at half of the fitted maximal effect; on the % scale 0 is the no-effect control and ±100 the full control effect
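Luminescence readout; reporter = integrated firefly luciferase in P. falciparum. RBC culture at 2% hematocrit, 0.1% parasitemia final, 37 C/5% CO2; decreased signal taken as growth inhibition.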
An asterisk follows results filed as active; [ ] = remark or other dose. Shown are actives, neighbours in structure and some others; about 21% of the full set was active somewhere. Unless noted, the call rests on the fitted dose curve; in most records, active means well fitted curve in the direction sought with a large enough effect; inconclusive means small, poorly fitted or top-dose-only effect, or another doubt; inactive means no such curve, though single readings can be large; an effect the other way counts as inactive or inconclusive.

Clc1ccc(CSc2cc3c(nn2)-c2ccccc2CC3)cc1 was read as Pf growth 96h 70.8%, Shiga inhibitor 50.5, AMA1-RON2 inh 49.6%, CHX counter 15.0*, HCV inh inconclusive and Pf growth 48h 37.5%.
`COc1ccccc1Nc1ccc(NS(=O)(=O)c2ccc(C(C)=O)cc2)cc1` gave Pf growth 96h inconclusive, Shiga inhibitor 66.8, AMA1-RON2 inh -18.5%, CHX counter 9.7, HCV inh -22.6% and Pf growth 48h inconclusive.
O=C(c1ccccc1)c1ccc(OCC(O)CN2CCN(S(=O)(=O)N3CCCCC3)CC2)cc1 (configuration not stated) was read as Pf growth 96h 5.22µM*, Shiga inhibitor -6.0, AMA1-RON2 inh -7.4%, CHX counter -3.7 and HCV inh inconclusive.
For CO/N=C/c1ccc(N2CCN(C(=O)c3ccc(Cl)cc3Cl)CC2)c([N+](=O)[O-])c1 the results were Pf growth 96h -31.3%, Shiga inhibitor -20.5, AMA1-RON2 inh inconclusive, CHX counter -1.6, HCV inh 8.91µM* and Pf growth 48h -10.2%.
Screening COC(=O)c1cc2occc2n1CC(=O)Nc1ccc(OC)c(OC)c1OC returned Pf growth 96h 135.1%, Shiga inhibitor 1.6, AMA1-RON2 inh 1.7%, CHX counter -3.2 and HCV inh 9.1%.
For O=C(Cc1ccc(Cl)cc1)Nc1ccc2oc(-c3ccncc3)nc2c1 the results were Pf growth 96h 5.3%, Shiga inhibitor -14.7, AMA1-RON2 inh -1.4%, CHX counter -1.3, HCV inh inconclusive and Pf growth 48h -15.7%.
Screening CCCOC1CCCN(C(=O)CCc2nnc(-c3ccc4c(c3)OCO4)o2)C1 (configuration not stated) returned Pf growth 96h 13.1µM*, Shiga inhibitor 117.4*, AMA1-RON2 inh -10.3%, CHX counter 46.3*, HCV inh -5.4% and Pf growth 48h 15.0%.
Screening CN(C)c1nc(-c2ccccc2)ns1 returned Pf growth 96h 29.3%, Shiga inhibitor 129.6*, AMA1-RON2 inh 8.1%, CHX counter 33.4*, HCV inh -5.0% and Pf growth 48h 36.3%.
COc1ccc(CCC(=O)N2CCCc3ccccc32)cc1 was read as Pf growth 96h 17.0%, Shiga inhibitor -20.8, AMA1-RON2 inh -1.7%, CHX counter 16.4, HCV inh 21.1% and Pf growth 48h 13.3%.
Screening CCC(C(=O)Nc1ccc([N+](=O)[O-])cn1)c1ccccc1 (configuration not stated) returned Pf growth 96h 0.0%, Shiga inhibitor -5.8, AMA1-RON2 inh -12.1%, CHX counter 0.8, HCV inh 9.4% and Pf growth 48h -13.2%.
`O=[N+]([O-])c1cccc(CN2C(COCc3ccccc3)CCC=CS2(=O)=O)c1` (configuration not stated) gave Shiga inhibitor 81.9* and CHX counter 37.8*.
Screening CCC(=O)Nc1nc2ccccc2n1Cc1ccccc1 returned Pf growth 96h inconclusive, Shiga inhibitor -5.2, AMA1-RON2 inh 5.4%, CHX counter 2.2, HCV inh inconclusive and Pf growth 48h inconclusive.
Cc1oc2cc3oc(=O)cc(C)c3cc2c1C was read as Pf growth 96h 34.4%, Shiga inhibitor 24.0, AMA1-RON2 inh -3.5%, CHX counter 21.6*, HCV inh -9.4% and Pf growth 48h 51.4%.
Screening Cc1cc(N)c(-n2cc3c(=O)n(C)c(=O)n(C)c3c2)cc1C returned Shiga inhibitor 35.4, AMA1-RON2 inh -1.9%, CHX counter 39.9*, HCV inh 0.5% and Pf growth 48h inconclusive.
`COc1cc(C(C(=O)NC2CCCCC2)N(C(=O)Cc2c[nH]c3ccccc23)c2ccccc2C)cc(OC)c1OC` (configuration not stated) gave Pf growth 96h inconclusive, Shiga inhibitor -10.3, AMA1-RON2 inh -8.3%[11.6 µM], CHX counter -2.0, HCV inh 17.8% and Pf growth 48h 13.1µM*.
Screening S=c1nc(-c2ccccc2)[nH]c2ccc(Br)cc12 returned Pf growth 96h -3.0%, Shiga inhibitor 24.1, AMA1-RON2 inh 93.7%, CHX counter 1.4, HCV inh 15.9% and Pf growth 48h 2.9%.
`c1ccc(CCNc2ccc3c(c2)Cc2ccccc2-3)nc1` gave AMA1-RON2 inh -19.7% and HCV inh -6.7%.
